# Data reported in PubChem BioAssay AID2147 (National Center for Advancing Translational Sciences (NCATS), 2009).
# Several values for one entry are separate records, joined by “and”; a condition that tells them apart may be missing. Identical values can stand only once. The campaign covered roughly 230,000 compounds. About 3,600 (1.6%) were called active. About 15% were inconclusive and are not listed. Calls follow the shape of the dose curve; as a rule, active = well fitted inhibition curve with a large enough effect (not every such curve was filed as active); inconclusive = small, poorly fitted or top-dose-only effect, or another doubt; inactive = no such curve, though single readings can be large or run the other way. The entries come from a sample that favours actives as a whole. Some compounds were tested as several samples or in several runs, with calls that do not always agree.
# Biological target: Lysine-specific demethylase 4E (Homo sapiens) (UniProt B2RXH2)
# Sequence (B2RXH2 1-337 limits assumed): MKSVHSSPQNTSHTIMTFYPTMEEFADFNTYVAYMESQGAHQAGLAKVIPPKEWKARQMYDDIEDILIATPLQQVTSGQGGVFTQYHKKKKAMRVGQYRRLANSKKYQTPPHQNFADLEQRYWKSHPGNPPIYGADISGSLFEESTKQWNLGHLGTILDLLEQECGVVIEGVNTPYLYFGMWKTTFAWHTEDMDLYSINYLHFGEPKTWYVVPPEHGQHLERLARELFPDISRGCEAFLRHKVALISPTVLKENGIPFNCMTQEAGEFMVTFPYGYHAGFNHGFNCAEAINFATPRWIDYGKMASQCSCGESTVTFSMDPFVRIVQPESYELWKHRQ
# Test: qHTS Assay for Inhibitors of Human Jumonji Domain Containing 2E (JMJD2E)
# Settings: JMJD2E catalytic domain, FDH-coupled NADH fluorescence (FDH is formaldehyde dehydrogenase); series mostly up to 57.1 µM; activity change, negative = inhibition: at the top concentration
# Also: nearly all actives have a fitted effect of over 50% in size.
# 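For activity change, negative = inhibition in this document: 0% = wells with enzyme and -100% = buffer wells without enzyme.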
# Potency is read from the fitted curve at half-maximal effect.
SMILES,"activity change, negative = inhibition",Potency
Cc1noc(COc2ccccc2OCC(O)CNC(C)(C)C)n1 (centres undefined),-6.31% (inactive),–
Cc1cc(OCCCCOc2ccc(C#N)cc2)ccc1[N+](=O)[O-],-10.5% (inactive),–
c1ccc(-n2cccc2)c(N2CCCCC2)c1,7.49% (inactive),–
COc1ccccc1NC(=S)N1CCN(C(c2ccccc2)c2ccccc2)CC1,12.1% (inactive),–
O=C1CCCC(O)=C1N=Nc1ccc(S(=O)(=O)N2CCOCC2)cc1,-24.2% (inactive),–
CC(C)(C)c1ccc(/C=C2\Oc3c(ccc(O)c3CN3CCN(CCO)CC3)C2=O)cc1,–,14.1 µM (active)
COC(=O)C1=C(N)Oc2cc(C)[nH]c(=O)c2C1c1ccc(Cl)cc1 (centres undefined),8.59% (inactive),–
Oc1ccc2ccccc2c1N=Nc1nccs1,–,28.2 µM (active)
NC(=O)C1(C(N)=O)OC1c1ccc(Cl)cc1Cl (centres undefined),0.802% (inactive),–
COc1ccc(NS(=O)(=O)c2ccc(O)c(C(=O)OCC(=O)NC3CCCCC3)c2)cc1,-4.29% (inactive),–
Cc1cc(C)c(NC(=O)CS(=O)CC(=O)Nc2cccnc2)c(C)c1 (centres undefined),-1.38% (inactive),–
Cc1nnc(N/N=C/c2cccs2)[nH]c1=O,-7.79% (inactive),–
S=c1[nH]nc(COc2ccccc2)n1-c1ccccc1,-9.54% (inactive),–
O=C(CCN1CCCCC1)N=Nc1c(O)[nH]c2ccccc12,4.17% (inactive),–
Cc1onc(C(=O)NN)c1-c1csc(COc2ccccc2)n1,33.8% (inactive),–
O=c1[nH]c(=S)[nH]c2[nH]c(=S)[nH]c12,–,28.2 µM (active)
CC(C)(C)C(=O)OCc1nc(-c2ccc(O)c(O)c2)cs1,–,12.6 µM (active)
CCCc1nc2ccccc2c(=O)n1/N=C/c1ccc(O)c(O)c1,–,12.6 µM (active)
CC(C)(C)OC(=O)NCCCCCC(=O)N/N=C/c1coc2ccccc2c1=O,2.67% (inactive),–
Cc1ccc(CN2CCN(Cc3cn(C)nc3-c3ccccc3)CC2CCO)o1 (centres undefined),-0.595% (inactive),–
CC(C)(C)C(=O)/C(C#N)=C/c1ccc(O)cc1,-3.99% (inactive),–
Cc1ccccc1Nc1nnc(C)c(=O)[nH]1,2.79% (inactive),–
CCN(CC)CCCN=C(N)N,6.35% (inactive),–
Cc1coc(C)c1C(=O)CC1(O)C(=O)N(C)c2ccc(Cl)cc21 (centres undefined),-3.58% (inactive),–
COc1ccccc1OCC(=O)O/N=C(\N)c1ccccn1,-4.76% (inactive),–
COc1ccc(CCNS(=O)(=O)c2cccc3cccnc23)cc1OC,8.86% (inactive),–

SMILES,"activity change, negative = inhibition",Potency
Cn1c(SCC(=O)Nc2ccc(Cl)cc2)nc(O)cc1=O,1.98% (inactive),–
O=C(CSc1nnnn1-c1ccc(O)cc1)N1N=C(c2ccc3ccccc3c2)CC1c1ccccc1 (centres undefined),–,1.41 µM (active)
COc1ccccc1OCCNCC(O)COc1cccc2[nH]c3ccccc3c12 (centres undefined),–,inactive and 25.1 µM (active)
COc1ccc(CCNC(=O)CCCCn2c(=O)[nH]c3ccccc3c2=O)cc1OC,3.97% (inactive),–
COc1ccc(CNC(=O)CCC(=O)Nc2nnc(C(C)C)s2)cc1,-15.9% (inactive),–
CN1CCN(Cc2c(O)ccc3c2oc(=O)c2ccccc23)CC1,-8.15% (inactive),–
CCNC(=O)c1c(O)c2cccc3c2n(c1=O)CC3,–,3.16 µM (active)
CC(C)(C)c1cc(C(=O)N/N=C/c2ccc([N+](=O)[O-])s2)n[nH]1,0.226% (inactive),–
Cc1nnsc1C(=O)N/N=C/c1ccccc1Cl,2.37% (inactive),–
O=C(CCCN1C(=O)/C(=C/c2ccco2)SC1=S)Nc1ccccc1,-7.15% (inactive),–
Oc1c(C(c2ccccn2)N2CCOCC2)ccc2cccnc12 (centres undefined),-10.2% (inactive),–
O=C(/C=C/Sc1ncn[nH]1)c1ccc(Cl)cc1,–,7.08 µM (active)
CCN(CC)CC1(O)CCN(C(=O)c2ccc(Cl)c(Cl)c2)CC1,-3.78% (inactive),–
O=C(COc1ccc([N+](=O)[O-])cc1Cl)Nn1cnnc1,-3.14% (inactive),–
Cc1ccnc(SCC(N)=O)n1,0.789% (inactive),–
O=C(NNC(=S)NC(=O)c1cn(-c2ccccc2)nc1-c1ccccc1)c1ccncc1,–,14.1 µM (active)
OCC1(Cc2ccccc2C(F)(F)F)CCN(Cc2ccncc2)CC1,-22.4% (inactive),–
CCn1cc(CN2CCCC(CNS(=O)(=O)Cc3ccccc3)C2)cn1 (centres undefined),-1.97% (inactive),–
CCN(CC)S(=O)(=O)c1ccc(N2CCOCC2)c(NC(=O)C2COc3ccccc3O2)c1 (centres undefined),-5.42% (inactive),–
CS(=O)(=O)c1sc(C(=O)NC(=S)Nc2ccc(OC(F)(F)F)cc2)c2c1C=CCC2,-6.61% (inactive),–
O=[N+]([O-])c1cc(Cl)cc(/C=N/NC(=S)Nc2cc(S(=O)(=O)N3CCOCC3)ccc2Cl)c1O,–,8.91 µM (active)
C=CCN(C(=O)Nc1ccc2c(c1)nc(C)n2C)c1ccccc1,1.69% (inactive),–
Oc1c(C=Nc2cccc3nsnc23)ccc2ccccc12,-9.64% (inactive),–
COc1ccc(OC)c(Nc2nc(-c3ccc(O)c(O)c3)cs2)c1,–,28.2 µM (active)
CC(C)C[C@@H](CC(=O)N[C@@H](CCC(=O)O)CC(=O)O)NC(=O)[C@@H]1CCCC[C@H]1NC(=O)C[C@@H](NC(=O)C[C@H](Cc1c[nH]c2ccccc12)NC(=O)[C@@H]1CCCC[C@H]1N)C(C)C,–,15.8 µM (active)
CCC1=C(C(=O)OC)C(c2cc(OC)ccc2OC)C(C#N)=C(N)O1 (centres undefined),-0.399% (inactive),–

SMILES,"activity change, negative = inhibition",Potency
Cc1c(Cl)cccc1NC(=S)N(Cc1ccccc1)Cc1cccnc1,4.24% (inactive),–
CCc1c(C)[nH]c(=S)c(C#N)c1C,–,20 µM (active)
c1ccc(C2c3[nH]c4ccccc4c3CCN2Cc2cccn2-c2cccnc2)nc1 (centres undefined),–,14.1 µM (active)
O=C(Nc1cccc(S(=O)(=O)NC2=NCCC2)c1)C1CCCCC1,3.5% (inactive),–
O=C(CS(=O)(=O)c1ccc(C(F)(F)F)cn1)NNC(=O)c1ccccc1,3.69% (inactive),–
Nc1ccccc1Sc1ccc(C(F)(F)F)cc1[N+](=O)[O-],-29.3% (inactive),–
Nc1ccccc1SCc1cc([N+](=O)[O-])cc2c1OCOC2,-7.45% (inactive),–
COc1ccc(CCNC(=O)C(Sc2ccccn2)c2ccccc2)cc1OC (centres undefined),-33.4% (inactive),–
O=c1cc(-c2ccc(O)c(O)c2)oc2cccc(O)c12,–,20 µM (active)
N/C(=N\OC(=O)Nc1ccccc1)c1ccno1,-3.04% (inactive),–
Cn1c(SCC(=O)N/N=C/c2ccc(O)c(O)c2)nc2ccccc21,–,25.1 µM (active)
CC(=O)c1ccc2c(c1)OCCOCCOc1ccc(C(C)=O)cc1OCCOCCO2,-0.13% (inactive),–
CCC/C(C)=N\Nc1nc2c(c(=O)n(C)c(=O)n2C)n1C,-5.67% (inactive),–
S=c1[nH]nc(Nc2ccccc2)s1,–,17.8 µM (active)
O=C1CCN(C(=S)NCCc2ccccc2)CC1,2.72% (inactive),–
CSc1ccccc1NC(=O)CN(C)CC(=O)Nc1cccc(Br)c1,-20.7% (inactive),–
O=C(NCc1nnc(SCC(=O)N2CCC(Cc3ccccc3)CC2)o1)c1ccco1,6.12% (inactive),–
COc1ccc(OC)c(-n2c(-c3ccn[nH]3)n[nH]c2=S)c1,3.77% (inactive),–
CC(C)[C@@H](CC(=O)N[C@@H]1CCNC[C@H]1C(=O)N[C@H](CC(=O)N[C@@H](CCC(=O)O)CC(=O)O)Cc1ccccc1)NC(=O)C[C@H](CO)NC(=O)[C@@H]1CNCC[C@H]1N,-2.84% (inactive),–
Cc1nnc(SC(C(=O)c2ccccc2)c2ccccc2)[nH]c1=O (centres undefined),-1.45% (inactive),–
COc1ccc(N=C(C)c2sc3ccccc3c2O)cc1,-1.68% (inactive),–
COc1ccc(OCc2n[nH]c(=S)n2N)cc1,–,15.8 µM (active)
O=C(COC(=O)c1ccc[nH]c1=O)Nc1ccc2c(c1)OC(F)(F)O2,-31.1% (inactive),–
CN1CCN(C2=NCCO2)CC1,11.8% (inactive),–
Cc1ccc(NNC(=O)c2c(F)cccc2Cl)cc1Cl,-12.8% (inactive),–
O=C(C[n+]1ccc2c(c1)nnn2-c1ccccc1)c1ccc(Cl)cc1,9.12% (inactive),–

SMILES,"activity change, negative = inhibition",Potency
CC(OC(=O)c1ccc(NS(=O)(=O)c2ccc3[nH]c(=O)[nH]c3c2)cc1)C(=O)Nc1cccc(Cl)c1Cl (centres undefined),-4.34% (inactive),–
CCc1cc(CNC(=O)CC2C(=O)NCCN2Cc2ccccc2C(F)(F)F)on1 (centres undefined),-22.1% (inactive),–
S=c1nc2ccccc2c2nc(-c3cccnc3)[nH]n12,-7.81% (inactive),–
OCCC1CN(Cc2ccc(Oc3ncccn3)cc2)CCN1CCc1ccccc1 (centres undefined),-5.89% (inactive),–
Cc1ccc(OCc2n[nH]c(=S)n2-c2ccc(C)cc2)cc1,-3.16% (inactive),–
NC(=O)COc1ccc2c3c(c(=O)oc2c1)CCCCC3,3.79% (inactive),–
C/C(=N\NC(=O)c1ccc(C)cc1)C1C(=O)c2ccccc2C1=O,–,25.1 µM (active)
COc1ccc(N2CCN(Cc3nnc(-c4ccccc4)o3)CC2)cc1,3.96% (inactive),–
COc1ccc(CN2C(=O)C(C)S/C2=N/N=C/c2ccco2)cc1 (centres undefined),8.02% (inactive),–
C=CCc1ccc(OCC(O)CN2CCN(Cc3ccccc3)CC2)c(OC)c1 (centres undefined),-5.88% (inactive),–
CCOc1ccccc1N=C1NC(=O)CS1,2.61% (inactive),–
CC(=O)Nc1nc2c(s1)C(=O)NCC(C)(C)C2,6.1% (inactive),–
CCN(CC(=O)NCCc1ccccc1)S(=O)(=O)c1ccccc1,-0.682% (inactive),–
O=C(N/N=C/c1ccccc1O)/C(=C/c1ccccc1)CCO,–,20 µM (active)
Oc1ccc(N=Cc2sc3ccccc3c2Cl)cc1,–,12.6 µM (active)
Oc1ccc(/C=N/Nc2nc(-c3ccccc3F)nc3ccccc23)c(O)c1,-27.2% (inactive),–
CCOC(=O)N1CCN(C(=O)CSc2ccc(Cl)cc2)CC1,-1.41% (inactive),–
O=c1c(-c2ccc(Cl)cc2)[n+]([O-])c2ccccc2n1OCc1nc2ccccc2[nH]1,-4.14% (inactive),–
CCn1c(SCC(=O)N/N=C/c2ccncc2)nc2ccccc21,3.37% (inactive),–
O=c1cnnc(Nc2ccccc2)[nH]1,3.57% (inactive),–
O=c1[nH]c(CSc2ccccc2)nc2c1oc1ccccc12,-0.198% (inactive),–
CCN(CC)CCN1C(=O)C(=O)/C(=C(/O)c2ccccc2)C1c1ccccc1F (centres undefined),-9.65% (inactive),–
O=C(O)CCCCCCCCCC[n+]1ccccc1,-3.66% (inactive),–
O=C(/C=C/c1ccc(Cl)c([N+](=O)[O-])c1)c1cccnc1,4.53% (inactive),–
CCOC(=O)/C(C#N)=C/c1ccc(N2CCCCC2)cc1,-5.46% (inactive),–
Cc1ccc(NC(=O)/C(=C\c2ccccc2)NC(=O)c2ccco2)cc1,8.1% (inactive),–
